Laboratory results as given in ChEMBL document CHEMBL3988442, “University of Dundee, Small-Polar-MMV Screening Library” (2021).
Among all 48,000 compounds or so, about 13,000 (27%) showed an effect of 50% or more. The list shows a part of the results.

tested on: Wolbachia pipientis; test: Anti-Wolbachia Cell-Based Screen; type: functional; set-up: scale not given: in the data most compounds retested in dose-response had high values; settings: 5 µM

| Structure (SMILES) | Percent Effect |
| --- | --- |
| CC(NC(=O)Nc1ccccc1CN1CCOCC1)c1nnc(N)s1 (configuration not stated) | 1.041% |
| Cn1ccnc1CN1CCC2(CCC(=O)N2CCN2CCCC2)CC1.O=C(O)C(F)(F)F.O=C(O)C(F)(F)F | 107.9% |
| COc1ccccc1Oc1ncccc1CNC(=O)C1COC(=O)N1 (configuration not stated) | 98.82% |
| COc1ccc(-c2noc(-c3ccc(N4CCC[C@H]4CO)nc3)n2)cc1 | -7.045% |
| O=C1O[C@@H]2CN(c3ccccn3)C[C@@H]2N1CCCc1ccc(F)cc1 | 2.286% |
| CNc1cc(CNC(=O)c2cccnc2)nc(-c2ccncc2)n1 | 94.55% |
| CCN(CC)S(=O)(=O)NCCc1cc(C)ccc1OC | 2.679% |
| CCn1nnc2c1CCN(S(C)(=O)=O)C2COCc1ccccc1 (configuration not stated) | -2.948% |
| Cc1ccc(-c2ncc(CN3CCN(S(N)(=O)=O)CC3)s2)o1 | 2.671% |
| O=C(O)C(F)(F)F.O=C(O)C(F)(F)F.O=C(O)C(F)(F)F.c1cncc(COCC2CN(Cc3cccnc3)Cc3ccnn3C2)c1 (configuration not stated) | 11.05% |
| CN(C)CCN1CC2(CCCN(c3ncc(Cl)cc3F)C2)CCC1=O (configuration not stated) | 4.533% |
| F[C@@H]1CN(Cc2ccccc2)C[C@@H]1OCc1nc2cnccc2[nH]1 | -3.935% |
| Cc1cnn(C2CN(Cc3nc(-c4ccccc4C)no3)C2)c1 | 81.63% |
| O=C(NCC(F)(F)F)C1CN(C(=O)c2cnccn2)C1 | -11.97% |
| CC(C)=CCN1C[C@H]2CC[C@@H]1CN(CCC(=O)NCc1ccco1)C2 | -7.993% |
| CC(C)NC(=O)NCc1nnc2n1C(C(=O)N(C)C)CC2 (configuration not stated) | 107% |
| NC(=O)CN1CCC(NC2CCCCc3ccccc32)CC1 (configuration not stated) | -5.758% |
| NCC1Cc2cccc(-c3nccc(N4CCC(O)CC4)n3)c2O1 (configuration not stated) | -9.933% |
| COc1ccc(CN2C[C@@H](CN(C)CCO)[C@@H](CO)C2)cc1Cl | -12.8% |
| Cc1ccc([C@]2(O)CC[C@H]3CN(Cc4cc(C)c(O)c(C)c4)C[C@H]32)nc1.O=C(O)CC(O)(CC(=O)O)C(=O)O | -15.37% |
| CC(NC(=O)NCc1ccoc1)c1ccc2c(c1)CCC(=O)N2 (configuration not stated) | -4.231% |
| CCn1c(C)nnc1SCCNC(=O)Cn1cnc2ccccc2c1=O | 1.964% |
| CC1c2ncc(CNC(=O)C3CC3)n2CCN1Cc1nccs1.O=C(O)C(F)(F)F (configuration not stated) | 120.4% |
| CCNC(=O)CN(CC)S(=O)(=O)c1c(Br)cc2[nH]c(=O)oc2c1Cl | -2.285% |
| CN(Cc1cccc(F)c1)C(=O)c1ccncc1Cl | -2.45% |
| CN(C)c1cccc(C(=O)NCC2(O)CCOCC2)c1 | -18.41% |

| Structure (SMILES) | Percent Effect |
| --- | --- |
| COC(=O)c1cc(NC(=O)CCc2cscn2)ccc1C | -13.27% |
| O=C(O)C(F)(F)F.O=S(=O)(NC1CCC12CCN(CC1CC1)CC2)c1ccccc1 (configuration not stated) | 2.266% |
| CCc1cccc(CC(=O)NC2CCN(C(=O)NC(C)(C)C)CC2)c1 | -13.61% |
| CC(=O)Nc1ccc(CN2CCCC(c3cc4ncccc4[nH]3)C2)cc1 (configuration not stated) | 130.8% |
| Cc1noc(CN(C)c2ccccc2)n1 | 0.05791% |
| CC(C)NC(=O)NCCCc1cc(N)n(-c2ccccc2)n1 | -14.76% |
| Cc1cccc2nc(CN3CCC(Cn4ccnn4)CC3)cc(=O)n12 | -3.748% |
| COc1ccccc1C1Cn2ccnc2CN1Cc1c[nH]nc1C (configuration not stated) | 158.2% |
| CN1CCCC(c2cccc(CCC(N)=O)n2)C1 (configuration not stated) | 113.5% |
| Cc1cnn(C2CCCN(C(=O)c3ccc(NC4CC4)nc3)C2)c1 (configuration not stated) | 77.38% |
| NC(=O)CC1CCN(C(=O)NCc2ccc(-c3ccn[nH]3)cc2)CC1 | 131.5% |
| CC(C)(C)C(Cn1ccnc1)NC(=O)NCc1ccco1 (configuration not stated) | 10.62% |
| c1ccc(-c2noc([C@@H]3Cc4nc[nH]c4CN3)n2)cc1 | -8.482% |
| CC(C)(C)SCC(=O)NC(C)(C(N)=O)c1cccc(Cl)c1 (configuration not stated) | 113.7% |
| Cc1nn(CCO)c(C)c1CNC1CCc2c(F)cccc21 (configuration not stated) | 1.037% |
| Nc1nc2nc(C3CCCN(C(=O)c4cscn4)C3)ccc2s1 (configuration not stated) | -1.798% |
| Cc1nc2cc(=O)[nH]n2c(C)c1CNC(=O)c1cnn(C(C)(C)C)c1 | -22.93% |
| CS(=O)(=O)NCC1CCCCN1Cc1cccc(C#N)c1 (configuration not stated) | 20.87% |
| COc1ccc(NC(=O)NC(C)Cn2cccn2)cn1 (configuration not stated) | -4.158% |
| O=C(CCn1cccn1)NCC(c1cccs1)N1CCCC1 (configuration not stated) | -57.56% |
| FC(F)(F)c1cccc(N2CCC(NCc3cccnc3)CC2)c1 | 10.28% |
| CCOCCN1CCC(c2cnccn2)CC1 | 103.5% |
| O=C(CN1CCCc2c(F)cc(Br)cc21)N1CCCC1 | -2.164% |
| COC(=O)c1ccc(CN(C(C)C)C(C)C)o1.Cl | -10.72% |
| COCC[C@]1(O)CCN(c2ncc(Cl)cc2F)C[C@H]1C | -5.057% |
| Cc1nccc(CNc2cc(N3CCCC3CO)ncn2)n1 (configuration not stated) | 87.89% |
